# From PubChem BioAssay (NCI)
# About 79,000 compounds went through this panel and 15% of them were active in at least one assay; those are over-represented in the sample as a whole. Values without a mark were called inactive. Activity calls are given as the source filed them. Rule as the data show it: active = growth inhibition above about 70%; inactive = the rest.
# Tests used:
# [1] = NCI Yeast Anticancer Drug Screen. Data for the rad52 strain (AID 147);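 also: 0% = growth of vehicle-treated control cultures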; conditions: S. cerevisiae rad52 mutant growth inhibition, active compounds read high
# How it was run: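 Yeast strain carrying a DNA damage repair alteration was exposed to test compounds. Growth inhibition was measured relative to vehicle-treated controls.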
# [2] = NCI Yeast Anticancer Drug Screen. Data for the wt1 strain (AID 149);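 also: 0% = growth of vehicle-treated wt1 cultures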; conditions: S. cerevisiae wt1 strain (SPY 50644) growth inhibition, active compounds read high
# How it was run: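 Measured: growth of wt1 yeast under compound versus vehicle treatment, reported as inhibition.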
# [3] = NCI Yeast Anticancer Drug Screen. Data for the rad50EPP+ strain (AID 151);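 also: 0% = growth of vehicle-treated control cultures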; conditions: S. cerevisiae rad50 mutant strain, active compounds read high
# How it was run: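 Yeast strain carrying rad50 alteration (rad50EPP+) exposed to compounds; growth inhibition measured relative to vehicle-treated controls.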
# [4] = NCI Yeast Anticancer Drug Screen. Data for the mgt1 strain (AID 153); conditions: S. cerevisiae mgt1 mutant growth inhibition, active compounds read high
# How it was run: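 Yeast mgt1 strain (DNA repair/cell-cycle alteration panel) exposed to compounds; growth inhibition measured relative to vehicle-treated controls.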
# [5] = NCI Yeast Anticancer Drug Screen. Data for the rad50 strain (AID 155);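 also: 0% = growth of vehicle-only cultures of the same strain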; conditions: S. cerevisiae rad50 strain growth inhibition, active compounds read high
# How it was run: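 Growth of the mutant yeast was measured after compound exposure and referenced to vehicle-treated cultures.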
# [6] = NCI Yeast Anticancer Drug Screen. Data for the mec2-1 strain (AID 157); conditions: S. cerevisiae mec2-1 strain, active compounds read high
# How it was run: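 mec2-1 yeast strain, carrying an alteration in DNA damage repair or cell cycle control, was exposed to compounds; growth inhibition was measured relative to vehicle-treated controls.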
# [7] = NCI Yeast Anticancer Drug Screen. Data for the rad14 strain (AID 159);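 also: 0% = growth of vehicle-treated control cultures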; conditions: S. cerevisiae rad14 strain growth inhibition, active compounds read high
# How it was run: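 Here, inhibition of yeast growth was measured after compound exposure, using a strain with a genetic defect in DNA damage repair and vehicle-treated cultures as the reference.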
# [8] = NCI Yeast Anticancer Drug Screen. Data for the sgs1 mgt1 strain (AID 161);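 also: 0% = growth of cultures given vehicle only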; conditions: S. cerevisiae sgs1 mgt1 strain, active compounds read high
# How it was run: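 This yeast growth screen uses a strain with defined DNA-repair lesions; compound-treated growth is compared with vehicle-treated growth.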
# [9] = NCI Yeast Anticancer Drug Screen. Data for the CLN2oe strain (AID 163);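 also: 0% = growth of vehicle-only control cultures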; conditions: S. cerevisiae CLN2oe strain, active compounds read high
# How it was run: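 Yeast cells carrying a defined cell-cycle control alteration were exposed to test compounds. Growth inhibition was scored against vehicle-treated control cultures.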
# [10] = NCI Yeast Anticancer Drug Screen. Data for the cln2 rad14 strain (AID 165);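 also: 0% = growth equal to vehicle treated cultures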; conditions: S. cerevisiae cln2 rad14 strain, active compounds read high
# How it was run: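 Yeast carrying cln2 and rad14 alterations (cell cycle control and DNA damage repair) were exposed to compounds. Growth inhibition was measured against vehicle-treated controls.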
# [11] = NCI Yeast Anticancer Drug Screen. Data for the bub3 strain (AID 167); conditions: S. cerevisiae bub3 mutant strain, active compounds read high
# How it was run: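 Whole-cell yeast assay. The mutant strain was incubated with compounds, and growth inhibition was determined by comparison with vehicle-treated cells.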
# [12] = NCI Yeast Anticancer Drug Screen. Data for the wt2 strain (AID 169);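 also: 0% = growth of vehicle-treated yeast cultures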; conditions: S. cerevisiae wt2 strain growth inhibition, active compounds read high
# How it was run: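 Yeast cells were exposed to test compounds, and growth inhibition was measured relative to vehicle-treated controls.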
# [13] = NCI Yeast Anticancer Drug Screen. Data for the mlh1 strain (AID 171);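 also: 0% = growth of vehicle-treated control cultures of the same strain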; conditions: S. cerevisiae mlh1 strain growth inhibition, active compounds read high
# How it was run: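 Yeast carrying a defined genetic alteration in DNA damage repair or cell cycle control were exposed to test compounds. Growth inhibition was measured relative to vehicle-treated controls.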
# [14] = NCI Yeast Anticancer Drug Screen. Data for the sgs1 strain (AID 173);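 also: 0% = growth of vehicle-only control cultures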; conditions: S. cerevisiae sgs1 mutant, active compounds read high
# How it was run: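 Yeast mutant strains carrying defined defects in DNA damage repair or cell cycle control were exposed to test compounds. Growth inhibition was scored against vehicle-treated controls.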
# [15] = NCI Yeast Anticancer Drug Screen. Data for the mlh1 rad18 strain (AID 175); conditions: S. cerevisiae mlh1 rad18 strain growth inhibition, active compounds read high
# How it was run: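 Growth inhibition of the yeast strain was measured after compound exposure and expressed relative to vehicle-treated controls. The strain carries defined defects in DNA damage repair.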
# [16] = NCI Yeast Anticancer Drug Screen. Data for the rad18 strain (AID 177); conditions: S. cerevisiae rad18 mutant growth inhibition, active compounds read high
# How it was run: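 Yeast carrying a defined DNA damage repair alteration were exposed to compounds. Growth inhibition was expressed relative to vehicle-treated controls.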
# [17] = at 5.0 µM (retest, dose inferred, filed as 0.5)
# [18] = at 50.0 µM (retest, dose inferred, filed as 5.0)
smiles,measurement,setting,value
O=C1C=CC(=O)N1c1ccc(N2C(=O)C=CC2=O)cc1,growth inhibition,[1]; at 1.2 µM,43%
same,growth inhibition,[1]; at 3.7 µM,93% (active)
same,growth inhibition,[1]; at 11.0 µM,100% (active)
same,growth inhibition,[1]; at 33.0 µM,100% (active)
same,growth inhibition,[1]; at 100.0 µM,99% (active)
same,growth inhibition,[2]; at 1.2 µM,33%
same,growth inhibition,[2]; at 3.7 µM,95% (active)
same,growth inhibition,[2]; at 11.0 µM,100% (active)
same,growth inhibition,[2]; at 33.0 µM,100% (active)
same,growth inhibition,[2]; at 100.0 µM,98% (active)
same,growth inhibition,[3]; at 1.2 µM,3%
same,growth inhibition,[3]; at 3.7 µM,49%
same,growth inhibition,[3]; at 11.0 µM,85% (active)
same,growth inhibition,[3]; at 33.0 µM,99% (active)
same,growth inhibition,[3]; at 100.0 µM,99% (active)
same,growth inhibition,[4]; at 1.2 µM,60%
same,growth inhibition,[4]; at 3.7 µM,102% (active)
same,growth inhibition,[4]; at 11.0 µM,100% (active)
same,growth inhibition,[4]; at 33.0 µM,100% (active)
same,growth inhibition,[4]; at 100.0 µM,98% (active)
same,growth inhibition,[5]; at 1.2 µM,32%
same,growth inhibition,[5]; at 3.7 µM,97% (active)
same,growth inhibition,[5]; [17],44%
same,growth inhibition,[5]; at 11.0 µM,100% (active)
same,growth inhibition,[5]; at 33.0 µM,100% (active)
same,growth inhibition,[5]; [18],73% (active)
same,growth inhibition,[5]; at 50.0 µM,92.2% (active)
same,growth inhibition,[5]; at 100.0 µM,99% (active)
same,growth inhibition,[6]; at 1.2 µM,46%
same,growth inhibition,[6]; at 3.7 µM,101% (active)
same,growth inhibition,[6]; [17],39%
same,growth inhibition,[6]; at 11.0 µM,100% (active)
same,growth inhibition,[6]; at 33.0 µM,100% (active)
same,growth inhibition,[6]; [18],82% (active)
same,growth inhibition,[6]; at 50.0 µM,94.4% (active)
same,growth inhibition,[6]; at 100.0 µM,99% (active)
same,growth inhibition,[7]; at 1.2 µM,17%
same,growth inhibition,[7]; at 3.7 µM,101% (active)
same,growth inhibition,[7]; at 11.0 µM,100% (active)
same,growth inhibition,[7]; at 33.0 µM,100% (active)
same,growth inhibition,[7]; at 100.0 µM,99% (active)
same,growth inhibition,[8]; [17],-16%
same,growth inhibition,[8]; [18],100% (active)
same,growth inhibition,[8]; at 50.0 µM,93.5% (active)
same,growth inhibition,[9]; at 1.2 µM,35%
same,growth inhibition,[9]; at 3.7 µM,59%
same,growth inhibition,[9]; at 11.0 µM,99% (active)
same,growth inhibition,[9]; at 33.0 µM,99% (active)
same,growth inhibition,[9]; at 100.0 µM,99% (active)
same,growth inhibition,[10]; [17],47%
same,growth inhibition,[10]; [18],100% (active)
same,growth inhibition,[10]; at 50.0 µM,92.3% (active)
same,growth inhibition,[11]; at 1.2 µM,48%
same,growth inhibition,[11]; at 3.7 µM,96% (active)
same,growth inhibition,[11]; [17],19%
same,growth inhibition,[11]; at 11.0 µM,100% (active)
same,growth inhibition,[11]; at 33.0 µM,100% (active)
same,growth inhibition,[11]; [18],99% (active)
same,growth inhibition,[11]; at 50.0 µM,92.8% (active)
same,growth inhibition,[11]; at 100.0 µM,99% (active)
same,growth inhibition,[12]; at 1.2 µM,9%
same,growth inhibition,[12]; at 3.7 µM,91% (active)
same,growth inhibition,[12]; at 11.0 µM,99% (active)
same,growth inhibition,[12]; at 33.0 µM,100% (active)
same,growth inhibition,[12]; at 100.0 µM,98% (active)
same,growth inhibition,[13]; at 1.2 µM,49%
same,growth inhibition,[13]; at 3.7 µM,99% (active)
same,growth inhibition,[13]; at 11.0 µM,100% (active)
same,growth inhibition,[13]; at 33.0 µM,100% (active)
same,growth inhibition,[13]; at 100.0 µM,99% (active)
same,growth inhibition,[14]; at 1.2 µM,41%
same,growth inhibition,[14]; at 3.7 µM,99% (active)
same,growth inhibition,[14]; at 11.0 µM,99% (active)
same,growth inhibition,[14]; at 33.0 µM,100% (active)
same,growth inhibition,[14]; at 100.0 µM,99% (active)
same,growth inhibition,[15]; [17],37%
same,growth inhibition,[15]; [18],75% (active)
same,growth inhibition,[15]; at 50.0 µM,92.5% (active)
same,growth inhibition,[16]; at 1.2 µM,46%
same,growth inhibition,[16]; at 3.7 µM,90% (active)
same,growth inhibition,[16]; at 11.0 µM,100% (active)
same,growth inhibition,[16]; at 33.0 µM,100% (active)
same,growth inhibition,[16]; at 100.0 µM,99% (active)
S=C1SCN(CCc2ccccc2)CN1CCc1ccccc1,growth inhibition,[1]; at 1.2 µM,12%
same,growth inhibition,[1]; at 3.7 µM,21%
same,growth inhibition,[1]; at 11.0 µM,46%
same,growth inhibition,[1]; at 33.0 µM,63%
same,growth inhibition,[1]; at 100.0 µM,46%
same,growth inhibition,[2]; at 1.2 µM,16%
same,growth inhibition,[2]; at 3.7 µM,-1%
same,growth inhibition,[2]; at 11.0 µM,46%
same,growth inhibition,[2]; at 33.0 µM,45%
same,growth inhibition,[2]; at 100.0 µM,10%
same,growth inhibition,[3]; at 1.2 µM,26%
same,growth inhibition,[3]; at 3.7 µM,51%
same,growth inhibition,[3]; at 11.0 µM,85% (active)
same,growth inhibition,[3]; at 33.0 µM,92% (active)
same,growth inhibition,[3]; at 100.0 µM,81% (active)
same,growth inhibition,[4]; at 1.2 µM,1%
same,growth inhibition,[4]; at 3.7 µM,0%
same,growth inhibition,[4]; at 11.0 µM,35%
same,growth inhibition,[4]; at 33.0 µM,42%
same,growth inhibition,[4]; at 100.0 µM,26%
same,growth inhibition,[5]; at 1.2 µM,-12%
same,growth inhibition,[5]; at 3.7 µM,5%
same,growth inhibition,[5]; [17],7%
same,growth inhibition,[5]; at 11.0 µM,50%
same,growth inhibition,[5]; at 33.0 µM,64%
same,growth inhibition,[5]; [18],38%
same,growth inhibition,[5]; at 50.0 µM,55%
same,growth inhibition,[5]; at 100.0 µM,52%
same,growth inhibition,[6]; at 1.2 µM,-3%
same,growth inhibition,[6]; at 3.7 µM,1%
same,growth inhibition,[6]; [17],24%
same,growth inhibition,[6]; at 11.0 µM,52%
same,growth inhibition,[6]; at 33.0 µM,54%
same,growth inhibition,[6]; [18],55%
same,growth inhibition,[6]; at 50.0 µM,71.8% (active)
same,growth inhibition,[6]; at 100.0 µM,38%
same,growth inhibition,[7]; at 1.2 µM,-20%
same,growth inhibition,[7]; at 3.7 µM,-4%
same,growth inhibition,[7]; at 11.0 µM,2%
same,growth inhibition,[7]; at 33.0 µM,34%
same,growth inhibition,[7]; at 100.0 µM,16%
same,growth inhibition,[8]; [17],9%
same,growth inhibition,[8]; [18],48%
same,growth inhibition,[8]; at 50.0 µM,76.2% (active)
same,growth inhibition,[9]; at 1.2 µM,3%
same,growth inhibition,[9]; at 3.7 µM,10%
same,growth inhibition,[9]; at 11.0 µM,25%
same,growth inhibition,[9]; at 33.0 µM,45%
same,growth inhibition,[9]; at 100.0 µM,17%
same,growth inhibition,[10]; [17],12%
same,growth inhibition,[10]; [18],12%
same,growth inhibition,[10]; at 50.0 µM,22.1%
same,growth inhibition,[11]; at 1.2 µM,-2%
same,growth inhibition,[11]; at 3.7 µM,3%
same,growth inhibition,[11]; [17],-4%
same,growth inhibition,[11]; at 11.0 µM,23%
same,growth inhibition,[11]; at 33.0 µM,53%
same,growth inhibition,[11]; [18],72% (active)
same,growth inhibition,[11]; at 50.0 µM,79.1% (active)
same,growth inhibition,[11]; at 100.0 µM,42%
same,growth inhibition,[12]; at 1.2 µM,6%
same,growth inhibition,[12]; at 3.7 µM,3%
same,growth inhibition,[12]; at 11.0 µM,53%
same,growth inhibition,[12]; at 33.0 µM,63%
same,growth inhibition,[12]; at 100.0 µM,47%
same,growth inhibition,[13]; at 1.2 µM,-3%
same,growth inhibition,[13]; at 3.7 µM,-10%
same,growth inhibition,[13]; at 11.0 µM,20%
same,growth inhibition,[13]; at 33.0 µM,40%
same,growth inhibition,[13]; at 100.0 µM,19%
same,growth inhibition,[15]; [17],-9%
same,growth inhibition,[15]; [18],80% (active)
same,growth inhibition,[15]; at 50.0 µM,58%
same,growth inhibition,[16]; at 1.2 µM,15%
same,growth inhibition,[16]; at 3.7 µM,25%
same,growth inhibition,[16]; at 11.0 µM,47%
same,growth inhibition,[16]; at 33.0 µM,65%
same,growth inhibition,[16]; at 100.0 µM,39%
